# The source made the active and inactive calls.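 The calls were made as follows: active = compound at 10 µM that moves glutamate potency by over twofold either way, or clearly lowers or raises peak response; inactive = the rest.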
# Biological target: Metabotropic glutamate receptor 3 (Rattus norvegicus) (UniProt P31422)
# Experiment: mGluR5 PAM selectivity profiling against rat mGluR3, glutamate response modulation, fold shift by Tl+ flux in HEK/GIRK cells (AID 588728)
# Conditions: HEK/GIRK rat mGluR3, thallium flux, glutamate CRC fold shift, at 10 µM; Emax: measured here: glutamate max response with compound
# Sequence of Metabotropic glutamate receptor 3 (Rattus norvegicus) (P31422 whole entry, looked up): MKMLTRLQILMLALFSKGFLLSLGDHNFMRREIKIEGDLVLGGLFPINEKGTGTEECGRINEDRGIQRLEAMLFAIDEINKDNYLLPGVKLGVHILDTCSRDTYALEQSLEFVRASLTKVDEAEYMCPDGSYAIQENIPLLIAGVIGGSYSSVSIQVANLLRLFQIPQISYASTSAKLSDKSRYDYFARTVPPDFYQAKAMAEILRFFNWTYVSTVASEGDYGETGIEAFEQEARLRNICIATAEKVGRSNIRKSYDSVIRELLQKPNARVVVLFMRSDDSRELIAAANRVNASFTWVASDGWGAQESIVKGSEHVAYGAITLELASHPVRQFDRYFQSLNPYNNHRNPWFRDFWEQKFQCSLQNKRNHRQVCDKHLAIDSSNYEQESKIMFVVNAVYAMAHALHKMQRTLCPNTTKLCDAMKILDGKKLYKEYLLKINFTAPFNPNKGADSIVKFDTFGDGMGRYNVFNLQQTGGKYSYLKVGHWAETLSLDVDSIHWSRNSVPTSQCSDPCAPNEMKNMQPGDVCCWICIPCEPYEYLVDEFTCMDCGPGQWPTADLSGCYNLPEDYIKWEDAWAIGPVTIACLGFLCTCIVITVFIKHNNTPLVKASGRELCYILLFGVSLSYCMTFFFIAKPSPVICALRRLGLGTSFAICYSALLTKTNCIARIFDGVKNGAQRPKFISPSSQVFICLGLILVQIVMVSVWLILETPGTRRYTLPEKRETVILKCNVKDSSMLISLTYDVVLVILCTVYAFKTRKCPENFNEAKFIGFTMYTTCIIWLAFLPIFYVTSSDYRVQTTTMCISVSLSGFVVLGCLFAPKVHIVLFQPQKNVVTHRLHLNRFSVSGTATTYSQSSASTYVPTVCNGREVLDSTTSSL
Compound,Emax,fold shift
CC1(NC(=O)c2ccc(C#Cc3cccc(F)c3)cn2)COC1,84%,0.85 (inactive)
C[C@@H](NC(=O)c1ccc(C#Cc2cccc(F)c2)cn1)C(C)(C)O,89%,0.95 (inactive)
